# Results: PubChem BioAssay (Tox21)
# Unmarked numbers belong to inactive results. Inconclusive results are not listed. Entries that show only a call come without a potency. Calls of active or inactive are those of the source. Unless noted, calls come from the whole dose curve; as a rule, active = well fitted curve in the direction sought with a large enough effect in the repeat runs; inconclusive = weak or mixed curves; inactive = no such curve, though single readings can be large; an effect the other way counts as inactive or inconclusive.
# Experiments:
# [1] = qHTS assay to identify small molecule antagonists of the estrogen related receptor (ERR) signaling pathway from Tox21 library - cell viability counter screen (AID 1224834); note: nearly all actives have a fitted effect of over 30% in size
# In short: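 ERR reporter cells, 2,000 per well, rested 6 h, then exposed to compound in DMSO for 17.5 hours at 37 C. Viability read as fluorescence after 30 min with CellTiter-Fluor.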
# [2] = target: Luciferin 4-monooxygenase (Photinus pyralis) (UniProt P08659); test: qHTS assay to identify small molecule inhibitors of firefly luciferase (AID 1224835); note: nearly all actives have a fitted effect of over 25% in size
# Chain of Luciferin 4-monooxygenase (Photinus pyralis) (P08659 whole entry, looked up): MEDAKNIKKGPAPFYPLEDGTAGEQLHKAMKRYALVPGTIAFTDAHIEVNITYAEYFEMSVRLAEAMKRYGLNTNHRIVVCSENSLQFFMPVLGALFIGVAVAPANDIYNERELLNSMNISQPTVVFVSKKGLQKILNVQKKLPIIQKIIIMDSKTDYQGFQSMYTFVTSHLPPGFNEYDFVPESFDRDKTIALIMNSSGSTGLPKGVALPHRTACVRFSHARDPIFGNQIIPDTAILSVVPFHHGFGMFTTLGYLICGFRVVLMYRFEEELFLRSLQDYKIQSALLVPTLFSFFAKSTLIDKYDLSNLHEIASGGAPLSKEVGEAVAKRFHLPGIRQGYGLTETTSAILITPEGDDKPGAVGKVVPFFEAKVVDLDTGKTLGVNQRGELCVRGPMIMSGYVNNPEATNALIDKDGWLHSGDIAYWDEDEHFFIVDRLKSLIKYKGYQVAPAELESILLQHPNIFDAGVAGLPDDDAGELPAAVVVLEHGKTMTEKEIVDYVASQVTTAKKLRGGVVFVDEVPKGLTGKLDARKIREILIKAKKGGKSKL
# In short: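 Inhibition of purified Photinus luciferase is measured by luminescence. Substrate levels (D-luciferin, ATP) sit at their KM values. Each compound is tested in a concentration series.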
# [3] = qHTS assay to identify small molecule agonists of the constitutive androstane receptor (CAR) signaling pathway - cell viability counter screen (AID 1224836); note: nearly all actives have a fitted effect of over 45% in size
# In short: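 Fluorescence from CellTiter-Fluor indicates live cells after 23 h exposure. The human hepatoma line expresses hCAR and a CYP2B6-2.2kb reporter. Incubation medium contains 0.75 uM PK11195 (final).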
# [4] = qHTS assay to identify small molecule antagonists of the constitutive androstane receptor (CAR) signaling pathway - cell viability counter screen (AID 1224837); note: nearly all actives have a fitted effect of over 45% in size
# In short: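 HepG2 cells stably carrying hCAR and CYP2B6-2.2kb reporter, stimulated with 50 nM CITCO and compounds at 15 concentrations for 23 h at 37 C. Viability measured by CellTiter-Fluor fluorescence.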
# [5] = target: Nuclear receptor subfamily 1 group I member 3 (Homo sapiens) (UniProt Q14994); test: qHTS assay to identify small molecule antagonists of the constitutive androstane receptor (CAR) signaling pathway (AID 1224838); note: nearly all actives have a fitted effect of over 40% in size
# Chain of Nuclear receptor subfamily 1 group I member 3 (Homo sapiens) (Q14994 whole entry, looked up): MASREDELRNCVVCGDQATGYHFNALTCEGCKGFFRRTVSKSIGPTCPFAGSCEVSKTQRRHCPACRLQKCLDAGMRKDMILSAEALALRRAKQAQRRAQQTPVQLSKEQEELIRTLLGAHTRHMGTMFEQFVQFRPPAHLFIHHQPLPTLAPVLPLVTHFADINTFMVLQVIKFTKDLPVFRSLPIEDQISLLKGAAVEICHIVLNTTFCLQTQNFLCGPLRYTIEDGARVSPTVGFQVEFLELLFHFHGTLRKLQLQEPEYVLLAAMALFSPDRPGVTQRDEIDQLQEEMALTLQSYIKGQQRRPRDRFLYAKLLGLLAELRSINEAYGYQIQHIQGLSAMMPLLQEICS
# In short: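 HepG2 cells stably carrying hCAR and a CYP2B6-2.2kb luciferase reporter, seeded 4 hrs before compound (15 concentrations). Stimulated with 50 nM CITCO for 24 hr at 37 C. ONE-Glo luminescence read after 30 min at room temperature.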
# [6] = target: Nuclear receptor subfamily 1 group I member 3 (Homo sapiens) (UniProt Q14994); test: qHTS assay to identify small molecule agonists of the constitutive androstane receptor (CAR) signaling pathway (AID 1224839); note: nearly all actives have a fitted effect of over 15% in size; note: potency is the fitted concentration of half-maximal effect
# In short: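 Stable hCAR/CYP2B6-2.2kb HepG2 line in DMEM with 10% FBS; compounds (15 concentrations) and 0.75 uM PK11195 final, 24 h at 37 C/5% CO2, then ONE-Glo luminescence after 30 min.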
# [7] = qHTS assay to identify small molecule antagonists of the estrogen related receptor signaling pathway with the pleiotropic PPARgamma coactivator (PGC) from Tox21 10K library - cell viability counter screen (AID 1224840; active = well fitted cell-killing curve with a large enough effect in the repeat runs, not every such curve was filed as active; note: nearly all actives have a fitted effect of over 40% in size)
# In short: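 PGC/ERR cells (2,000/well) plated 6 h, then compound-treated for 17.5 h at 37 C. Viability measured by CellTiter-Fluor fluorescence after 30 min at 37 C, multiplexed with the pathway assay.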
# [8] = target: Thyrotropin receptor (Homo sapiens) (UniProt P16473); test: qHTS assay to identify small molecule agonists of the thyroid stimulating hormone receptor (TSHR) signaling pathway (AID 1224843; calls by dose curve; note: nearly all actives have a fitted effect of over 45% in size; note: potency is the fitted concentration of half-maximal effect)
# Chain of Thyrotropin receptor (Homo sapiens) (P16473 whole entry, looked up): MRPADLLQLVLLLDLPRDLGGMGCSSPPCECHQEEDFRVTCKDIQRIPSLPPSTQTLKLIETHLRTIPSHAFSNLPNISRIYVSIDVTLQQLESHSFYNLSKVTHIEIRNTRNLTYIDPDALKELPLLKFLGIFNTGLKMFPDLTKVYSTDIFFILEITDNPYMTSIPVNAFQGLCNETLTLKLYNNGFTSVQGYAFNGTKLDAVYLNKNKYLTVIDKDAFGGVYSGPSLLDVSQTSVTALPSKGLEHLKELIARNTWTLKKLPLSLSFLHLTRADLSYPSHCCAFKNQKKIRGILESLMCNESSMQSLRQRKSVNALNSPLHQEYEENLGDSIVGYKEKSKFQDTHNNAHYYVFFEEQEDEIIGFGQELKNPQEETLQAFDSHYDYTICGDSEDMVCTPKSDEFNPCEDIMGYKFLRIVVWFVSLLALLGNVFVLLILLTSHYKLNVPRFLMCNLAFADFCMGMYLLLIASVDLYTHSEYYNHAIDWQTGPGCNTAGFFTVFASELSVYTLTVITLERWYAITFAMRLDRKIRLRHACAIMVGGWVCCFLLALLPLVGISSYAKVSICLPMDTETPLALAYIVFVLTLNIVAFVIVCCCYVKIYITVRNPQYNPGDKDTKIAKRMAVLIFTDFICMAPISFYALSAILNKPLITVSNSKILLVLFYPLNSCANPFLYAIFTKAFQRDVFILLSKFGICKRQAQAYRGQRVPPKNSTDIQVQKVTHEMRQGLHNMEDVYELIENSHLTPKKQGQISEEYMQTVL
# In short: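 HEK293 cells stably bearing the thyrotropin receptor were plated at 800 cells/well and challenged with compound (30 min, RT). Accumulated cAMP was quantified via cAMP-d2 competing for cryptate-tagged antibody.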
# [9] = qHTS assay to identify small molecule agonists of H2AX (AID 1224845; active = well fitted activation curve with a large enough effect in the signal ratio in the repeat runs, not every such curve was filed as active; the % refers to the signal ratio)
# In short: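 Phospho-H2AX Ser139 measured by HTRF (ex 320 nm; em 665 and 620 nm) after 24 hr antibody incubation. Compounds, 15 concentrations, 0.76% DMSO, were applied to CHO-K1 cells for 3hr at 37C before lysis.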
# [10] = qHTS assay to identify small molecule agonists of the hypoxia (HIF-1) signaling pathway (AID 1224846; active = well fitted activation curve with a large enough effect in the signal ratio in the repeat runs, not every such curve was filed as active; the % refers to the signal ratio)
# In short: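 HRE-bla ME-180 beta-lactamase reporter cells in medium with 0.5% dialyzed FBS, pre-incubated 5 h then exposed to compounds 17 h at 37C, 5% CO2; reporter induction read with CCF4-AM FRET substrate.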
# [11] = qHTS assay to identify small molecule agonists of H2AX - cell viability counter screen (AID 1224847; calls by dose curve; note: top concentration of the series differs between compounds; nearly all actives have a fitted effect of over 30% in size)
# In short: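 Viability of CHO-K1 (wild type) cells after 3 hr compound exposure was measured by CellTiter-Glo luminescence.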
# [12] = qHTS RealTime-Glo MT Cell Viability Assay in HepG2 cells - 24 hour (AID 1224867); note: nearly all actives have a fitted effect of over 50% in size
# In short: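 HepG2 cells were seeded at 600 cells/well together with NanoLuc luciferase and a cell-permeant prosubstrate, preincubated 5 h at 37 C/5% CO2, then pin-dosed with compounds in DMSO. Nonlytic luminescence from viable cells was read at each time point.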
# [13] = qHTS RealTime-Glo MT Cell Viability Assay in HEK293 cells - 32 hour (AID 1224868); note: top concentration of the series differs between compounds; nearly all actives have a fitted effect of over 50% in size
# In short: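 HEK293 cells were seeded at 600 cells/well together with NanoLuc luciferase and cell-permeant prosubstrate, preincubated 5 h at 37 C/5% CO2, then given compound in DMSO by pintool. Luminescence from viable-cell prosubstrate reduction was read repeatedly over 40 h.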
# [14] = A CellTox Green Cytotoxicity Assay to monitor cytotoxicity in HEK293 cells - 0 hour (AID 1224869); note: nearly all actives have a fitted effect of over 50% in size
# In short: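 HEK293 cells, 600/well, were preincubated 5 hours and then exposed to compounds at 37 C for up to 40 hours. A cell-impermeant cyanine dye staining dead-cell DNA was read by fluorescence at 0, 8, 16, 24, 32 and 40 h time points.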
# [15] = qHTS assay to identify small molecule agonists of the hypoxia (HIF-1) signaling pathway - cell viability counter screen (AID 1224844; calls by dose curve; note: nearly all actives have a fitted effect of over 50% in size)
# In short: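 HRE-bla ME-180 cells, 2,000/well in 0.5% dialyzed FBS medium, treated 17 h at 37C with compounds. Viability read in the same wells as the bla reporter, by CellTiter-Glo luminescence after 30 min at room temperature.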
# [16] = qHTS assay to identify small molecule antagonists of the estrogen related receptor signaling pathway with the pleiotropic PPARgamma coactivator (PGC) from Tox21 10K library (AID 1224841; call rule not given here)
# In short: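 PGC/ERR cell line, 2,000 cells/well, pre-incubated 6 hours at 37 C, then exposed to compounds for 18 hours at 37 C; luciferase read with One-Glo luminescence after 30 min at room temperature.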
# [17] = qHTS assay to identify small molecule agonists of the estrogen related receptor signaling pathway with the pleiotropic PPARgamma coactivator (PGC) from Tox21 10K library (AID 1224842); note: nearly all actives have a fitted effect of over 15% in size
# In short: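 Luminescence from One-Glo (30 min, room temperature) measured after PGC/ERR cells had 18 h at 37 C with pinned compound (23 nL in DMSO). Cells had been seeded at 2,000 per well and pre-incubated 6 h.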
# [18] = qHTS assay to identify small molecule antagonists of the estrogen related receptor (ERR) signaling pathway from Tox21 library (AID 1224848); note: nearly all actives have a fitted effect of over 50% in size
# In short: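 Reading was by luminescence 30 min after ONE-Glo addition. Before that, ERR cells at 2,000 per well had rested 6 h at 37 C/5% CO2 and then received pin-tooled compounds in DMSO for 18 h at 37 C.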
# [19] = qHTS assay to identify small molecule agonists of the estrogen related receptor (ERR) signaling pathway from Tox21 library (AID 1224849; calls by dose curve; note: nearly all actives have a fitted effect of over 15% in size); details: ERR reporter cell line, ONE-Glo luciferase, 18 h; at 92.4 µM (top of the series) unless noted
# In short: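 ERR reporter cells (NTP line) pre-incubated 6 hours at 37 C, then exposed to compounds for 18 hours at 37 C. ONE-Glo luciferase luminescence was read after 30 minutes at room temperature.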
# [20] = qHTS RealTime-Glo MT Cell Viability Assay in HepG2 cells - 40 hour (AID 1224870); note: nearly all actives have a fitted effect of over 50% in size
# In short: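 Real-time viability: cells seeded at 600 per well together with NanoLuc and cell-permeant prosubstrate, compounds added after 5 h incubation. Luminescence tracked at 0, 8, 16, 24, 32 and 40 h of exposure.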
smiles,measurement,setting,value
O=C1OC(=O)C2C1C1(Cl)C(Cl)=C(Cl)C2(Cl)C1(Cl)Cl (configuration not stated),Potency,[1],inactive
same,Potency,[2],inactive
same,Potency,[3],inactive
same,Potency,[4],inactive
same,Potency,[5],inactive
same,Potency,[6],inactive
same,Potency,[7],inactive
same,Potency,[8],inactive
same,Potency,[9],inactive
same,outcome,[10],inactive
same,Potency,[11],inactive
same,Potency,[12],inactive
same,Potency,[13],inactive
same,Potency,[14],inactive
CNCC(=O)c1ccc(O)c(O)c1,Potency,[1],inactive
same,Potency,[2],inactive
same,Potency,[3],inactive
same,Potency,[4],inactive
same,Potency,[5],inactive
same,Potency,[6],inactive
same,Potency,[7],inactive
same,Potency,[8],2.37 µM (active)
same,Potency,[15],inactive
same,outcome,[10],inactive
same,Potency,[11],inactive
same,Potency,[12],inactive
same,Potency,[13],inactive
same,Potency,[14],inactive
ClC(Cl)Br,Potency,[1],inactive
same,Potency,[2],inactive
same,Potency,[3],inactive
same,Potency,[4],inactive
same,Potency,[5],inactive
same,Potency,[6],inactive
same,Potency,[8],inactive
same,Potency,[15],inactive
same,Potency,[9],inactive
same,outcome,[10],inactive
same,Potency,[11],inactive
same,Potency,[12],inactive
same,Potency,[13],inactive
same,Potency,[14],inactive
N#CCNCC#N,Potency,[1],inactive
same,Potency,[2],inactive
same,Potency,[3],inactive
same,Potency,[4],inactive
same,Potency,[5],inactive
same,Potency,[6],inactive
same,Potency,[16],inactive
same,outcome,[17],inactive
same,Potency,[15],inactive
same,Potency,[9],inactive
same,outcome,[10],inactive
same,Potency,[11],inactive
same,Potency,[18],inactive
same,"activity change, positive = activation",[19],2.04%
same,Potency,[12],inactive
same,Potency,[13],inactive
CCCSP(=O)(OCC)Oc1ccc(Br)cc1Cl (configuration not stated),Potency,[1],inactive
same,Potency,[2],inactive
same,Potency,[3],inactive
same,Potency,[4],inactive
same,Potency,[5],inactive
same,Potency,[6],13.3 µM (active)
same,Potency,[8],inactive
same,Potency,[15],inactive
same,Potency,[9],inactive
same,outcome,[10],inactive
same,Potency,[11],inactive
same,Potency,[12],inactive
same,Potency,[13],inactive
same,Potency,[20],inactive
CCN(Cc1ccc(Cl)nc1)/C(=C/[N+](=O)[O-])NC,Potency,[1],inactive
same,Potency,[2],inactive
same,Potency,[3],inactive
same,Potency,[4],inactive
same,Potency,[5],inactive
same,Potency,[6],inactive
same,Potency,[7],inactive
same,Potency,[15],inactive
same,Potency,[9],inactive
same,outcome,[10],inactive
same,Potency,[11],inactive
same,Potency,[12],inactive
same,Potency,[13],inactive
same,Potency,[14],inactive
same,Potency,[20],inactive
COP(=S)(OC)Oc1ccc(S(N)(=O)=O)cc1,Potency,[1],inactive
same,Potency,[2],inactive
same,Potency,[3],inactive
same,Potency,[4],inactive
same,Potency,[5],inactive
same,Potency,[6],inactive
same,Potency,[8],inactive
same,Potency,[15],inactive
same,Potency,[9],inactive
same,outcome,[10],inactive
same,Potency,[11],inactive
same,Potency,[13],inactive
same,Potency,[14],inactive
O=CNC(N1CCN(C(NC=O)C(Cl)(Cl)Cl)CC1)C(Cl)(Cl)Cl (configuration not stated),Potency,[1],inactive
same,Potency,[2],inactive
same,Potency,[3],inactive
same,Potency,[4],inactive
same,Potency,[5],inactive
same,Potency,[6],inactive
same,Potency,[16],inactive
same,outcome,[17],inactive
same,Potency,[8],inactive
same,Potency,[15],inactive
same,Potency,[9],inactive
same,outcome,[10],inactive
same,Potency,[11],inactive
same,Potency,[18],inactive
same,"activity change, positive = activation",[19],2.23%
same,Potency,[12],inactive
same,Potency,[13],inactive
same,Potency,[14],inactive
same,Potency,[20],inactive
CC1=C(C(=O)O)N2C(=O)[C@@H](N)[C@H]2SC1,"viability change, negative = cytotoxic",[1],3.67% [at 19 µM]
same,"activity change, negative = inhibition",[2],-0.398% [at 23.6 µM]
same,"viability change, negative = cytotoxic",[3],4.01% [at 19 µM]
same,"activity change, negative = cytotoxicity",[4],0.992% [at 19 µM]
same,"activity, negative = inhibition",[5],17.2% [at 19 µM]
same,activation,[6],-1.84% [at 19 µM]
same,"activity, negative = inhibition",[16],1.75% [at 19 µM]
same,activation,[17],0.483% [at 19 µM]
same,activation,[8],0.53% [at 19 µM]
same,"activity change, negative = cytotoxicity",[15],0.296% [at 15.8 µM]
same,activation (H2AX phosphorylation),[9],-1.16% [at 31.6 µM]
same,activation,[10],-0.576% [at 15.8 µM]
same,"activity change, negative = cytotoxicity",[11],-3.1% [at 31.6 µM]
same,"activity change, positive = activation",[19],3.36% [at 19 µM]
same,"activity change, negative = cytotoxicity",[12],0.806% [at 15.8 µM]
same,"activity change, negative = cytotoxic",[13],1.51% [at 15.8 µM]
same,cytotoxicity,[14],-3.35% [at 15.8 µM]
same,"activity change, negative = cytotoxic",[20],1.44% [at 15.8 µM]
